# Measurements published in the supplement of paper PMC10849652.
# Of roughly 7,900 targets only a part is listed; those with a hit were picked by preference. About 0.6% of all pairs of compound and target were hits. A number with no mark means an inactive call.
# Experiments:
# Experiment in all cases: log2 fold change, soluble protein after heating vs DMSO (PISA); higher = thermal stabilisation; K562 cells, 10 uM, 30 min; active = over 0.2 and 3.5 SD of the protein, either way, in both replicates (recomputed)
# erlotinib = compound: C#Cc1cccc(Nc2ncnc3cc(OCCOC)c(OCCOC)cc23)c1 [erlotinib]
# Summary of the method: (§1)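 Soluble protein was defined as the supernatant after 21,000xg for 90 min. It came from K562 cells at 2×10^6 cells/mL given 10 μM compound for 30 min, heated in aliquots for 3 min across 48°C-58°C, pooled, and extracted in PBS with 0.5% NP-40 at 4°C, and was quantified by TMTpro 16plex LC-MS/MS with equalised channel sums. Thermal stability against control samples, from duplicates, is reported as log2 fold change.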
# [1] = compound: C/C(=N\NC(=O)C1=CC(=CC=C1)S(=O)(=O)N2CCOCC2)/C3=C(C=CC(=C3)Cl)O
# Summary of the method: as §1
# [2] = compound: C1=CC(=C(C=C1Cl)C2=NC3=NC=CN=C3C(=N2)NC4=CC=NC=C4)F
# Summary of the method: as §1
# [3] = compound: C1=CC(=CC=C1C2=NC3=C(N2)C=C(C=C3)C(=O)N)OC4=CC=C(C=C4)Cl
# Summary of the method: as §1
# [4] = compound: C1=CC2=C(C=CC(=C2)/C=C\3/C(=O)NC(=NCC4=CC=CS4)S3)N=C1
# Summary of the method: as §1
# [5] = compound: C1=CC2=NC=CN=C2C=C1/C=C/3\C(=O)NC(=O)S3
# Summary of the method: as §1
# [6] = compound: C1=CC=C(C=C1)C2=NC(=C(N2)C3=CC=NC=C3)C4=CC(=C(C=C4)Cl)O
# Summary of the method: as §1
# [7] = compound: C1=CC=C2C(=C1)C3=NNC4=CC=CC(=C43)C2=O
# Summary of the method: as §1
# [8] = compound: C1CCN(C1)C(=O)NC2=CC=CC(=C2)NC3=NC=C(C(=N3)NCCC4=CN=CN4)Br
# Summary of the method: as §1
# [9] = compound: C1CN(CCC1(CC2=CC=C(C=C2)Cl)N)C3=NC=NC4=C3C=CN4
# Summary of the method: as §1
# Chain of UniProt Q9H4I9 (Q9H4I9 whole entry, looked up): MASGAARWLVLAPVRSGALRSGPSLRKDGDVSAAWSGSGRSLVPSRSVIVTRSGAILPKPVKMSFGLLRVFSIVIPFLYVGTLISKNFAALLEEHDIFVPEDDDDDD
# Chain of UniProt Q9UHD2 (Q9UHD2 whole entry, looked up): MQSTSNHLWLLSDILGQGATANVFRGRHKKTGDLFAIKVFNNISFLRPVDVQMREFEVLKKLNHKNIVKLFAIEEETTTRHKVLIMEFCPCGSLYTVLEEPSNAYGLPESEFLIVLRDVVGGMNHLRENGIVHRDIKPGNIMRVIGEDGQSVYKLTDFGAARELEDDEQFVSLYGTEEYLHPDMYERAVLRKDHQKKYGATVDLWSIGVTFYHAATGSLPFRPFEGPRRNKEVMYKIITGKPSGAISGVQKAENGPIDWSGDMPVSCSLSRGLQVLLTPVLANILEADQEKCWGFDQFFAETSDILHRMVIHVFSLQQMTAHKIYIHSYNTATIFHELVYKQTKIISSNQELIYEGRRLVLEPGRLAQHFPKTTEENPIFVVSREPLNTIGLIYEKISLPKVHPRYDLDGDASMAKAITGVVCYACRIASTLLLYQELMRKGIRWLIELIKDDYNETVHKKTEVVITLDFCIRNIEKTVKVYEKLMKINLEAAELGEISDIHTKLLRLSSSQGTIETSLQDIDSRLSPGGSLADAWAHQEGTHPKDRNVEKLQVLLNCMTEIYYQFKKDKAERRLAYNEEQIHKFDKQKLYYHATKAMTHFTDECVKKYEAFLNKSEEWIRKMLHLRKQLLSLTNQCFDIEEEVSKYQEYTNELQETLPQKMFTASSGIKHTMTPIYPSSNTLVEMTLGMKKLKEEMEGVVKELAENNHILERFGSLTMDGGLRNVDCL
# Chain of UniProt Q9H5L6 (Q9H5L6 whole entry, looked up): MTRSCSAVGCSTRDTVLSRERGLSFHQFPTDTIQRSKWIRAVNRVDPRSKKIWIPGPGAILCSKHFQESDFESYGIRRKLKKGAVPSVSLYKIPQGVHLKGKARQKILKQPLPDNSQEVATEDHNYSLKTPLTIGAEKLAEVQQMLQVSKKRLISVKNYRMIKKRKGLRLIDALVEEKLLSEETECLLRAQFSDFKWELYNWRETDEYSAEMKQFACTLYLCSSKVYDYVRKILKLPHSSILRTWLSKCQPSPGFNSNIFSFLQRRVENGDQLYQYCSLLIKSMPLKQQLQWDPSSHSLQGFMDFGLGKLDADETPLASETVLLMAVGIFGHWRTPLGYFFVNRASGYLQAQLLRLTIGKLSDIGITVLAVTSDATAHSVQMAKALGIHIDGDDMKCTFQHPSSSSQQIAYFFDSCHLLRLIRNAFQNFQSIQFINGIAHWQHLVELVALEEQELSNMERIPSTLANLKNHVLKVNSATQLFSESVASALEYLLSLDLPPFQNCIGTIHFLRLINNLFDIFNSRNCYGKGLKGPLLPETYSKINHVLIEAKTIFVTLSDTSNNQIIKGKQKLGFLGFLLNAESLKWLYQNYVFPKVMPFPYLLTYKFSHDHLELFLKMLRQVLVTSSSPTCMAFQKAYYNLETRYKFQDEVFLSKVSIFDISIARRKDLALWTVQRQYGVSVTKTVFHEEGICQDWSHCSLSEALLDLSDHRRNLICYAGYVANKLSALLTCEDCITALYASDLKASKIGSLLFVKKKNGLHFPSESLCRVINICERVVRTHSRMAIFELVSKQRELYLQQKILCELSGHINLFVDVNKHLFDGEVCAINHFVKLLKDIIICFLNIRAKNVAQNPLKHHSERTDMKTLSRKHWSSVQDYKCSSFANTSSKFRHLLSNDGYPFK
# Chain of UniProt Q8IWZ8 (Q8IWZ8 whole entry, looked up): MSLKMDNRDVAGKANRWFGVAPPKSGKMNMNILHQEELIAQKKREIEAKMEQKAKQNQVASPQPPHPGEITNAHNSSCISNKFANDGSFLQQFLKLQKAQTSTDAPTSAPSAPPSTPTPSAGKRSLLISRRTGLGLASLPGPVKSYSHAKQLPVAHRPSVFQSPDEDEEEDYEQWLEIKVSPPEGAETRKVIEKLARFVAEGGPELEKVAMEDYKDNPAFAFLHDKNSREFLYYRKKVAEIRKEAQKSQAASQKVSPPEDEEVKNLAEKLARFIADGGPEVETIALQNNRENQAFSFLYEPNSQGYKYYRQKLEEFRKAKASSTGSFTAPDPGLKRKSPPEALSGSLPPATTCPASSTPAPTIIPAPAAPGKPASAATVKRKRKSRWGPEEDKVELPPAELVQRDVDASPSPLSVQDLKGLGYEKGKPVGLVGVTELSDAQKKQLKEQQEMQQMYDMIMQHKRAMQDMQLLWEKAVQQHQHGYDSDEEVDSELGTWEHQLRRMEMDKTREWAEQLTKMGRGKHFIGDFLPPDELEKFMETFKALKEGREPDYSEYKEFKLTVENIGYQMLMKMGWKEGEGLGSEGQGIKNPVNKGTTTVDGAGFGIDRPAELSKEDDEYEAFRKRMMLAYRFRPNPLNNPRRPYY
# Chain of UniProt Q8N1S5 (Q8N1S5 whole entry, looked up): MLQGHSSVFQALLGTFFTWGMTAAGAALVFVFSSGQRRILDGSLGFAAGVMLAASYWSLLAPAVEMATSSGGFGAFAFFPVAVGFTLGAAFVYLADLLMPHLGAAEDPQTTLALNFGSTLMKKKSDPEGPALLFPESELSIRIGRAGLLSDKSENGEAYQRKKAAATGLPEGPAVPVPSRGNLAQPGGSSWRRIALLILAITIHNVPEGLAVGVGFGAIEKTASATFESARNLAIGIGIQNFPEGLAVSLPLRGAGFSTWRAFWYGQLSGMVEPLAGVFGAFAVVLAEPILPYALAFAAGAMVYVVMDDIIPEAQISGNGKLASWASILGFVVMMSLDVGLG
# Chain of UniProt P20226 (P20226 whole entry, looked up): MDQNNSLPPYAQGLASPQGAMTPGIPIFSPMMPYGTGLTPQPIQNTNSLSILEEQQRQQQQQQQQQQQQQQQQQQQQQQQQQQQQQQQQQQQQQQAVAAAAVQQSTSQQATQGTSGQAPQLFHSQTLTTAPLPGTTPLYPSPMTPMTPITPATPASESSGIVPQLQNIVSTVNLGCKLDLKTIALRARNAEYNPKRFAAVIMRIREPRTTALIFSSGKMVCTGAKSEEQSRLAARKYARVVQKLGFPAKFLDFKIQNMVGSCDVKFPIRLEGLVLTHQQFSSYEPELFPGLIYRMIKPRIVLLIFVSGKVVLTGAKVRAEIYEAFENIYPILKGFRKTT
# Chain of UniProt Q5VWP2 (Q5VWP2 whole entry, looked up): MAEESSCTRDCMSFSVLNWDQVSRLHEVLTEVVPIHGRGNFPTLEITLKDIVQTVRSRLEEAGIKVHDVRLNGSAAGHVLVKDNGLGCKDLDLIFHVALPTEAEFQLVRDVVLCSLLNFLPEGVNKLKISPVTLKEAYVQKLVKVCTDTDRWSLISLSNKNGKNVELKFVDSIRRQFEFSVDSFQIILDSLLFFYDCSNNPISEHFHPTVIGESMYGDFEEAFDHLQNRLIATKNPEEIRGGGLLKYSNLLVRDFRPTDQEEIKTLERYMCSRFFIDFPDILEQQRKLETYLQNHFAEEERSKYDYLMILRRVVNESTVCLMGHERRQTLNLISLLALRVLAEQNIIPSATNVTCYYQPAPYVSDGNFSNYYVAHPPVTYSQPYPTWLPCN
# Chain of UniProt Q9BYX2 (Q9BYX2 whole entry, looked up): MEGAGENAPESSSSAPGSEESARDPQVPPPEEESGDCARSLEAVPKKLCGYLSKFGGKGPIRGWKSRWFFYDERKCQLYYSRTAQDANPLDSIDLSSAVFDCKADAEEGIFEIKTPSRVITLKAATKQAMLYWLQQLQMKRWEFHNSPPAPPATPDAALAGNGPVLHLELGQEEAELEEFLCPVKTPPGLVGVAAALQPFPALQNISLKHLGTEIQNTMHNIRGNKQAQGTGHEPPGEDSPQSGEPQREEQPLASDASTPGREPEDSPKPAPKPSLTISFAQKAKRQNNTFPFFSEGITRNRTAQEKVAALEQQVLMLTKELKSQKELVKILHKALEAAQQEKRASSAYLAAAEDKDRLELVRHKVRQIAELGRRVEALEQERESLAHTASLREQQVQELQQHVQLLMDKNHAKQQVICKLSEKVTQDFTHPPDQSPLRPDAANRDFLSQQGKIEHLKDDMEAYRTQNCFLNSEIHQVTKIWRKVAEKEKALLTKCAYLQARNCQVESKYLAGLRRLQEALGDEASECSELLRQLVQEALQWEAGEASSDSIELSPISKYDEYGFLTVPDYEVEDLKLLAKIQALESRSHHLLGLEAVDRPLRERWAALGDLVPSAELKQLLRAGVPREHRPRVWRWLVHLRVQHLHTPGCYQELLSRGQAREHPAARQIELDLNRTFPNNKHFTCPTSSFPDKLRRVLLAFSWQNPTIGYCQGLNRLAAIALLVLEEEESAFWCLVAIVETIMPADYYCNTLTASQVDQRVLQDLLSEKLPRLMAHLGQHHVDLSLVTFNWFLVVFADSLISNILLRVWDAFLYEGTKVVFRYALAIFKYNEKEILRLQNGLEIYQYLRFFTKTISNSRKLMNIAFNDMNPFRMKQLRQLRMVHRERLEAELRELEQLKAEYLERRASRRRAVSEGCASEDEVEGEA
# Chain of UniProt Q969S0 (Q969S0 whole entry, looked up): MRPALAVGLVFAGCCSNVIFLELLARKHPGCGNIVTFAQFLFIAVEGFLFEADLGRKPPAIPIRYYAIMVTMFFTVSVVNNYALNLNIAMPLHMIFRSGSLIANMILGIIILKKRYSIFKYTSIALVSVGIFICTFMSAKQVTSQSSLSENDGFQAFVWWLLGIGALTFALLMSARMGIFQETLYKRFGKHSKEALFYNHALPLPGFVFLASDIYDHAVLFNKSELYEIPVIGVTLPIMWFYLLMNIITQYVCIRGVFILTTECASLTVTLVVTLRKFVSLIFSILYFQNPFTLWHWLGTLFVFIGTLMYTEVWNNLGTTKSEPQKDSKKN
# Chain of UniProt Q9BYN0 (Q9BYN0 whole entry, looked up): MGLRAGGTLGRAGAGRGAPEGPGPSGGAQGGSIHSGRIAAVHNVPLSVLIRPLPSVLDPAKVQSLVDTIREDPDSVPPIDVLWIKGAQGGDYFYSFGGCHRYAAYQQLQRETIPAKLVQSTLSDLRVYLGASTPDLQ
Target,log2 fold change (erlotinib),log2 fold change [1],log2 fold change [2],log2 fold change [3],log2 fold change [4],log2 fold change [5],log2 fold change [6],log2 fold change [7],log2 fold change [8],log2 fold change [9]
SUGP1 (UniProt Q8IWZ8),0.039,0.093,-0.027,-0.029,-0.01,0.005,0,-0.012,-0.03,-0.001
TBK1 (UniProt Q9UHD2),-0.042,0.009,0.003,-0.048,0.044,0.026,-0.082,0.009,0.029,-0.105
SOX5 (UniProt P35711),0.009,0.006,,0.125,0.047,0.018,-0.049,0.012,-0.069,0.095
SPAG9 isoform 4 (UniProt O60271),0.019,0.048,,-0.087,-0.103,-0.065,0.272,0.04,0.03,0.119
SLC35B4 (UniProt Q969S0),-0.055,0.194,-0.033,0.105,0.085,0.024,,-0.243,-0.015,-0.231
SRCAP (UniProt Q6ZRS2),0.039,,,0.031,,0.117,-0.191,,0.059,-0.254
SLC8B1 (UniProt Q6J4K2),0.111,0.089,,0.003,-0.039,0.095,0.016,0.032,,
SYNE2 isoform 2 (UniProt Q8WXH0),0.405,-0.672 (active),,-0.301,0.084,-0.027,-0.007,0.001,-0.045,0.029
TCOF1 isoform 6 (UniProt Q13428),-0.234,,,0.074,,-0.045,0.186,,0.002,0.02
SPIN4 (UniProt Q56A73),-0.125,,,0.116,,,,,,
TM7SF2 (UniProt O76062),-0.012,,,-0.05,,,-0.151,,,
TK1 (UniProt K7ERV3),,0.063,-0.011,,0.028,-0.006,-0.069,0.037,-0.015,0.061
TACC2 (UniProt O95359),-0.219,0.008,,0.06,0.005,0.075,-0.128,0.014,0.014,-0.026
TM7SF3 (UniProt Q9NS93),-0.073,0.053,,0.03,-0.101,0.034,0.02,0.061,0.001,0.123
SLC9A6 isoform 3 (UniProt Q92581),0.006,0.013,,-0.103,-0.022,0.18,,-0.068,0.021,0.006
SNX15 (UniProt Q9NRS6),,0.062,,,-0.088,-0.006,0,-0.065,-0.166,-0.072
THAP9 (UniProt Q9H5L6),,-0.733 (active),,,0.163,-0.211,0.123,-0.057,,
SLC35B1 isoform 2 (UniProt P78383),-0.024,,-0.008,0.127,,0.018,0.085,,-0.021,0.271
TBP (UniProt P20226),,-0.016,0.027,,0.073,0.041,0.012,-0.058,0.018,0.157
SP2 (UniProt Q02086),,0,,,0.229,,,0.095,,

Target,log2 fold change (erlotinib),log2 fold change [1],log2 fold change [2],log2 fold change [3],log2 fold change [4],log2 fold change [5],log2 fold change [6],log2 fold change [7],log2 fold change [8],log2 fold change [9]
SREBF1 isoform 4 (UniProt P36956),0.034,,0.045,0.001,,0.068,,,,
TC2N (UniProt Q8N9U0),,0.038,,,0.362,,-0.021,0.054,0.042,-0.004
SMDT1 (UniProt Q9H4I9),,0.012,-0.032,,0.044,0.067,,0.044,0.01,0.036
TBC1D2 (UniProt Q9BYX2),,0,-0.042,,0.063,,,-0.006,,
SMARCB1 (UniProt Q12824),,,,,,,,,0.038,0.025
SLC46A1 (UniProt Q96NT5),0.094,-0.017,,-0.054,-0.042,,,0,-0.193,0.091
TAF6L (UniProt Q9Y6J9),0.042,0.08,,-0.132,0.009,,-0.051,0.088,-0.069,-0.197
SLC39A11 (UniProt Q8N1S5),-0.042,-0.009,,0.05,0.043,0.009,0.07,0.053,-0.144,0.019
SRXN1 (UniProt Q9BYN0),,0.335,0.097,,0.036,0.031,0.004,-0.017,-0.021,0.048
SSBP4 (UniProt Q9BWG4),0.08,0.076,,0.043,-0.054,-0.056,-0.052,-0.099,0.022,-0.024
TCOF1 isoform 3 (UniProt Q13428),0.062,,-0.193,-0.172,,,-0.056,,0.101,0.012
TENT5C (UniProt Q5VWP2),-0.117,,,0.087,,0.023,-0.104,,-0.025,-0.017
SLC39A1 (UniProt Q9NY26),0.123,,,0.053,,,,,,
TGFBR1 isoform 2 (UniProt P36897),-0.012,0.084,,-0.051,-0.072,0.043,0.161,0.004,-0.019,0.047
SMPD4 isoform 2 (UniProt Q9NXE4),,-0.001,,,0.134,-0.027,,-0.003,-0.011,0.05
SUN1 isoform 9 (UniProt O94901),0.055,0.037,-0.346 (active),0.032,0.066,,-0.052,0.066,0.057,0.094
TAOK2 (UniProt Q9UL54),-0.043,,-0.019,0.156,,,0.029,,-0.014,0.029
SNX2 isoform 2 (UniProt O60749),,-0.244,0.091,,0.402,-0.186,,-0.033,,
STK17B (UniProt O94768),0.128,,,0.072,,-0.169,,,,
SRSF6 (UniProt Q13247),0.084,0.096,-0.072,0.062,-0.325,0.079,,-0.251,0.09,-0.154
